According to PubChem BioAssay AID686978 (National Center for Advancing Translational Sciences (NCATS), 2013):
About 64,000 (15%) of roughly 420,000 compounds were called active. About 27% were inconclusive and are not listed. Calls follow the shape of the dose curve; as a rule, active = well fitted inhibition curve with a large enough effect; inconclusive = small, poorly fitted or top-dose-only effect; inactive = flat fitted curve, though single readings scatter. A selection follows.

experiment: qHTS for Inhibitors of human tyrosyl-DNA phosphodiesterase 1 (TDP1): qHTS in cells in absence of CPT; conditions: DT40 Tdp1-/- hTDP1 cells, no CPT, ATP luminescence, 48 h; activity change, negative = growth inhibition: at 46.2 µM (top of the series); also: nearly all actives have a fitted effect of over 55% in size
How it was run: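 Growth kinetics read by CellTiter-Glo luminescence after ≥48 hr at 37 °C. Cells: DT40 Tdp1-/- stably carrying human TDP1, 400 per well, compound exposure in the absence of CPT (DMSO vehicle).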
% is scaled to controls: 0 for no effect and ±100 for the full control effect; potency is read from the fitted curve at half-maximal effect.

Structure (SMILES)	activity change, negative = growth inhibition	Potency
S=C(Nc1cccc(Cl)c1)Nc1ccc2c(c1)OCCO2	-15.8% (inactive)	
Cn1c(=O)[nH]c(=O)c2c1nc(N1CCN(C(c3ccccc3)c3ccccc3)CC1)n2CCO		16.4 µM (active)
COc1cccc(N2CC(NS(=O)(=O)c3ccc(Cl)cc3)CC2=O)c1 (stereo not given)	-18.3% (inactive)	
O=C(NCc1ccc2c(c1)OCO2)c1ccc(Cl)s1	-26.7% (inactive)	
CCOc1ccccc1NC(=O)CCc1nnc2ccc(NCc3ccco3)nn12	-19.2% (inactive)	
Cc1ccccc1N1CCN(C2CCCN(C(=O)c3ocnc3C)C2)CC1 (stereo not given)	-25.4% (inactive)	
CCOc1ccc2ccccc2c1/C=N/NC(=O)c1c(C)cc(C)[nH]c1=O	-10.3% (inactive)	
CN(C(=O)COC(=O)CNC(=O)C12CC3CC(CC(C3)C1)C2)c1ccccc1	-13.2% (inactive)	
Cc1cccc2cc3c(N)c(C(=O)N4CCCc5ccccc54)sc3nc12		2.59 µM (active)
Cc1ccc(NC(=O)COC(=O)C2CC2)cc1S(=O)(=O)N1CCOCC1	0.794% (inactive)	
COC(=O)C1=C(C(=O)OC)[C@@H]2N(C)c3ccccc3[C@@]23C[C@@H](C(=O)OC)N(C(=O)c2ccco2)C3=N1	-11.6% (inactive)	
CC(=NC1CCN(Cc2ccccc2)CC1)c1c(O)[nH]c(=O)[nH]c1=O	2.49% (inactive)	
Cc1ccc(NS(=O)(=O)c2ccc(C)c(NC(=O)COc3ccc4ccccc4c3)c2)c(C)c1		16.4 µM (active)
CC1=NNC(=O)C1CCC(=O)N/N=C\c1ccc(Cl)c(Cl)c1 (stereo not given)	1.92% (inactive)	
CCOC(=O)Cc1csc(NC(=O)CSc2ccc(Br)cc2)n1		16.4 µM (active)
O=C(CSCc1ccccc1Cl)NNC(=O)c1ccccc1	-16% (inactive)	
NC(=O)C1CCN(C(=O)c2ccc(C(F)(F)F)cc2)CC1	10% (inactive)	
O=C(CN1CCN(c2ccccn2)CC1)NC1CCCCC1	2.13% (inactive)	
CC(C)=CC(=O)Nc1nnc(-c2ccc(F)cc2)s1	-7.58% (inactive)	
COc1ccc(C(=O)Nc2ccnn2C2CCN(Cc3ccncc3)CC2)cc1	-9.39% (inactive)	
COC(=O)C1CCN(C(=O)NC2CC(=O)N(c3ccc4c(c3)OCCO4)C2)CC1 (stereo not given)	0.284% (inactive)	
O=C(CCc1ccccc1)Nc1cccc(-c2nnc(-c3ccco3)o2)c1		16.4 µM (active)
CC(C)(C)NC(=O)/C(=C/c1cccnc1)NC(=O)c1ccco1	2.45% (inactive)	
COc1ccc2c(c1OC)C(=O)OC2Nc1nc(-c2ccccc2)cs1 (stereo not given)		1.84 µM (active)
CC(C)(C)CC(=O)Nc1nc(C(N)Cc2ccc(C(F)(F)F)cc2)cs1 (stereo not given)		16.4 µM (active)
CN(c1ccc(OCC(=O)O)cc1)S(=O)(=O)c1ccc2ccccc2c1	-8.74% (inactive)	
Cc1ccc(NC(=O)O/N=C/c2cccc([N+](=O)[O-])c2)cc1	11.3% (inactive)	

Structure (SMILES)	activity change, negative = growth inhibition	Potency
O=C(COC(=O)c1ccc(O)cc1O)NNC(=O)c1cccs1	-10% (inactive)	
CCC(C)CCN1CCN=C1N(C)C (stereo not given)	-17.4% (inactive)	
CCOC(=O)c1c(NC(=O)CSc2nnc(CNc3ccc(C)cc3C)o2)sc(C)c1C	-14.1% (inactive)	
COc1ccc(Nc2ncc3c(n2)CCN(C(=O)OC(C)(C)C)C3)cc1		20.6 µM (active)
COc1cccc(NC(=S)NC(=O)c2c(Cl)c(C)nn2C)c1	-8.21% (inactive)	
CN(C(=N)N)c1ccc(/C=C2\C=Cc3ccccc32)cc1		2.82 µM (active)
O=C1C(c2[nH]c3ccccc3c2O)=Nc2ccccc21	-16.4% (inactive)	
COc1ccc(S(=O)(=O)N2CCCCCC2)cc1NC(=O)Cc1ccc(OC)c(OC)c1	-7.55% (inactive)	
O=C(COC(=O)c1cc[n+]([O-])cc1)Nc1ccc(Cl)c(C(F)(F)F)c1	-20.8% (inactive)	
CCOc1ccc(C2C(C#N)=C(N)N(N(C)C)C3=C2C(=O)CCC3)cc1 (stereo not given)	5.03% (inactive)	
CCOc1ccccc1NC(=O)CCn1cnnn1		inactive
O=C(Nc1cc2c3c(c1)CC(=O)N3CCC2)c1ccccc1F	-7.35% (inactive)	
O=C(Nc1ccc(Cl)cn1)c1cnn2cccnc12	-23% (inactive)	
COc1ccc(OC)c(/C(C)=N\NC(=O)c2cc3cc(Cl)ccc3n2C)c1		4.61 µM (active)
CC1=NNC(=O)C1Cc1c(Cl)cccc1Cl (stereo not given)	-29% (inactive)	
Cc1cc([N+](=O)[O-])ccc1NC1CCCC1	1.28% (inactive)	
CCO[C@H]1OC(C(=O)NCc2ccccc2)=C[C@@H](c2coc3ccccc3c2=O)[C@@H]1CCCO		9.2 µM (active)
CC(C)N(C(=O)COC(=O)c1ccccc1C(=O)N1CCN(c2ccc(F)cc2)CC1)C(C)C	-23.6% (inactive)	
COc1ccc2[nH]c(=S)cc(C)c2c1	-20.7% (inactive)	
CC1=CC=CN2C1=NC(=O)CC2(C)C(=O)N(CC(=O)NC1CCCC1)c1ccccc1C (stereo not given)	23.1% (inactive)	
Cc1cccc(-n2ncc(C#N)c2-n2cccc2)c1	-15.3% (inactive)	
C/C(CC(=O)NCc1ccc(Cl)cc1)=N\NC(=O)COc1ccc(C)cc1Br		3.26 µM (active)
CCOC(=O)[C@@H]1[C@H]2COc3ccc(Br)cc3[C@H]2N2C(=O)N(c3ccc(C)cc3)C(=O)[C@@]12C		20.6 µM (active)
CCOC(=O)C(C)n1cnc2scc(-c3ccc(C)c(C)c3)c2c1=O (stereo not given)	2.91% (inactive)	
O=C(O)C1=C/C(=C/C=[N+]2c3cc(O)c(O[C@H]4OC(CO)[C@@H](O)[C@@H](O)[C@@H]4O)cc3C[C@@H]2C(=O)[O-])C[C@H](C(=O)O)N1 (stereo not given in full)	-27.2% (inactive)	
CCOC(=O)CSc1nnc(-c2ccc([N+](=O)[O-])cc2)o1	-10.3% (inactive)	
Cn1c(=O)c(CCc2ccccc2)nc2cnc(Nc3ccccc3)nc21	14.5% (inactive)	

Structure (SMILES)	activity change, negative = growth inhibition	Potency
CC1=C(C(=O)Nc2cc(C)ccn2)C(c2cnn(C)c2)C2=C(CC(c3ccccc3)CC2=O)N1 (stereo not given)	-9.41% (inactive)	
CCCCNC(=O)c1cc(-c2ccc(Cl)c(Cl)c2)on1	-18.6% (inactive)	
Cc1cc(C(F)(F)F)nn1-c1nc(-c2ccco2)cc(C(F)(F)F)n1	-10.8% (inactive)	
Cc1cc(C(=O)O)c(S(C)(=O)=O)s1	0.116% (inactive)	
COC(=O)c1nc(NC(=O)c2ccc(F)cc2)n[nH]1	-20.9% (inactive)	
O=C(/C=C/c1ccccc1[N+](=O)[O-])OC1CCCCC1=O (stereo not given)	10.5% (inactive)	
Cc1ccc(-c2ccc(C3=CC(=O)CC(C)(C)C3=O)cc2)cc1	-100% (inactive)	
O=C(c1cc(C(=O)N2CCN(c3ccc(F)cc3)CC2)cc([N+](=O)[O-])c1)N1CCN(c2ccc(F)cc2)CC1		4.61 µM (active)
Cc1ccc(C(=O)N/C(=C\c2cn(S(=O)(=O)N(C)C)c3ccccc23)C(=O)N2CCCC2)cc1	-14.7% (inactive)	
CCCCc1nc(NCc2ccccc2)c(C#N)c2c1CCCC2	-19.1% (inactive)	
Cc1ccc(C)c(S(=O)(=O)Nc2cccc(-n3cnnn3)c2)c1	3.02% (inactive)	
C/C(=N\NC(=O)c1ccc(CSc2nc(C)cc(C)n2)cc1)C1CCCCC1	-16.8% (inactive)	
Cc1cc(C)c[n+](-c2nc3ccccc3nc2[N-]S(=O)(=O)c2cccs2)c1	1.57% (inactive)	
Cc1cc(C)c2c(c1)c(C)cc1nnc(SCC(=O)NCc3ccco3)n12	-3.12% (inactive)	
CCCCOc1ccc(CN2C(=O)C(=O)c3cc(Br)cc(C)c32)cc1OC		1.16 µM (active)
Cc1noc(C)c1CCC(=O)O	1.68% (inactive)	
O=C(COc1ccccc1F)Nc1ccc(C(=O)OCc2cc(=O)n3nc(C4CC4)sc3n2)cc1	-5.03% (inactive)	
Oc1ccc(/C=N/Nc2nc(-c3ccccc3F)nc3ccccc23)c(O)c1		7.31 µM (active)
C=CCn1c(C)cc(C(=O)CN2C(=O)c3ccccc3C2=O)c1C	-25.9% (inactive)	
O=c1[nH]cnc(O)c1C(c1ccc(F)cc1)c1c(O)nc[nH]c1=O	-6.26% (inactive)	
COc1ccc(C(=O)COC(=O)c2nn(C)c(=O)c3ccccc23)c(OC)c1	5.24% (inactive)	
CCOc1ccc(CCNC(=O)c2c(C)oc3ncn(C)c(=O)c23)cc1	3.22% (inactive)	
CCS(=O)(=O)NCCc1ccc(OC)c(OC)c1	-19.1% (inactive)	
CC(=O)c1cccc(NC(=O)N2CCCC2C(=O)NCCc2ccccc2)c1 (stereo not given)	0.243% (inactive)	
CCn1nnnc1SCC(=O)Nc1ccc(N(C)C)cc1	-2.75% (inactive)	
O=C(COC(=O)/C=C/c1ccc(Br)o1)Nc1cccc(S(=O)(=O)N2CCOCC2)c1	9.84% (inactive)	
CN[C@@H]1[C@@H](O)[C@@H](O[C@@H]2[C@H](O)[C@H](O[C@H]3OC(CN)=CC[C@H]3N)[C@@H](N)C[C@H]2N)OCC1(C)O (stereo not given in full)	-2.47% (inactive)	

Structure (SMILES)	activity change, negative = growth inhibition	Potency
C=CCN(C(=O)Nc1ccc2oc(C)nc2c1)c1ccccc1		20.6 µM (active)
Cc1ccc(NC(=O)CCOc2ccccc2)cc1S(=O)(=O)Nc1ccccc1Cl	-25.4% (inactive)	
COC(=O)c1cnc(Nc2cc(C)ccc2OC)c2ccccc12	2.44% (inactive)	
NC(=O)C1(N2CCCCC2)CCN(C(=S)Nc2ccc(Cl)cc2)CC1	-6.42% (inactive)	
Cc1n[nH]c(=O)n1-c1ccc(C(C)C)cc1	15.4% (inactive)	
CC1(C(=O)NS(=O)(=O)c2ccccc2Cl)CCN1C(=O)c1cccc(F)c1 (stereo not given)	-10.8% (inactive)	
COc1ccc(C(=O)NCC(=O)N/N=C/c2ccc([N+](=O)[O-])s2)cc1OC		16.4 µM (active)
Nc1ncnc2c1ncn2[C@@H]1O[C@H](CNCc2cccn2-c2nccs2)[C@@H](O)[C@H]1O	-22.8% (inactive)	
CCOC(=O)C(=CNc1cccc(C)n1)C(=O)OCC	-0.363% (inactive)	
CC1CC[C@@]23CCC4(C)[C@@]5(C)CCC6C(C)(C)C(O)CC[C@@]6(C)C5C=C[C@@]4(OC2=O)C3C1C (stereo not given in full)	-7.31% (inactive)	
Cc1ccc(S(=O)(=O)c2nnn3c2nc(N2CCN(c4ccccn4)CC2)c2ccccc23)cc1	0.726% (inactive)	
Cc1cc(NC(=O)CCC(=O)N(CC(=O)NC2CCCC2)c2ccc(F)cc2)no1	3.57% (inactive)	
CCc1cccc(NC(=O)CCCN2C(=O)C(c3ccccc3)Oc3cccnc32)c1 (stereo not given)	-19% (inactive)	
CCCCCCCCCCCCCCCCO	4.89% (inactive)	
CCc1ccc[n+](-c2nc([O-])sc2C=O)c1	1.39% (inactive)	
CN1C(C)(C)CC(NC(=O)CCC(=O)NC2CC(C)(C)N(C)C(C)(C)C2)CC1(C)C	-1.8% (inactive)	
COc1cc(/C=C/C2=CC(C)(C)NC(=S)N2)cc(OC)c1OC	-21% (inactive)	
COc1ccc(/C(O)=C2/C(=O)C(=O)N(CCCN(C)C)C2c2ccccc2)cc1OC (stereo not given)	-4.33% (inactive)	
Cc1cc(C(=O)NCC2Cc3cccc(-c4cncnc4)c3O2)c(C)o1 (stereo not given)		inactive
COc1cc(OC)cc(-c2c(-c3cccs3)c3cc(-c4ccc(OC)cc4F)ccc3n2C)c1		14.6 µM (active)
COc1ccc(CNCCCNCc2ccc(OC)c(OC)c2)cc1OC	-14.4% (inactive)	
COc1cccc(Cn2c(=O)c(CCc3ccccc3)nc3cnc(N(C)C)nc32)c1	-6.83% (inactive)	
COc1ccc(C(=O)NC2CCCc3c2cnn3-c2cccc(C)c2C)c(OC)n1 (stereo not given)		8.2 µM (active)
O/N=C1\CC2(Cc3nonc31)OCCO2	-7.73% (inactive)	
